Assay outcomes: PubChem BioAssay, National Center for Advancing Translational Sciences (NCATS)
Rows were chosen to be rich in hits. Some 11% of all compounds tested hit in one or more screens of this group.
NPR1 antag: Natriuretic polypeptide receptor (hNpr1) antagonism - Primary qHTS; Potency, µM (highest dose often 46.3 µM), for the others: at the top dose activity change, negative = inhibition, most hits filed as inhibitors; AID 1347048, 2019; HEK293 hNpr1 GloSensor cGMP, ANP-stimulated luminescence; Atrial natriuretic peptide receptor 1 (Homo sapiens), P16066; actives 1.6% (n = 76,000); calls by dose curve; also: nearly all actives have a fitted effect of over 60% in size
Target sequence (P16066 whole entry, looked up): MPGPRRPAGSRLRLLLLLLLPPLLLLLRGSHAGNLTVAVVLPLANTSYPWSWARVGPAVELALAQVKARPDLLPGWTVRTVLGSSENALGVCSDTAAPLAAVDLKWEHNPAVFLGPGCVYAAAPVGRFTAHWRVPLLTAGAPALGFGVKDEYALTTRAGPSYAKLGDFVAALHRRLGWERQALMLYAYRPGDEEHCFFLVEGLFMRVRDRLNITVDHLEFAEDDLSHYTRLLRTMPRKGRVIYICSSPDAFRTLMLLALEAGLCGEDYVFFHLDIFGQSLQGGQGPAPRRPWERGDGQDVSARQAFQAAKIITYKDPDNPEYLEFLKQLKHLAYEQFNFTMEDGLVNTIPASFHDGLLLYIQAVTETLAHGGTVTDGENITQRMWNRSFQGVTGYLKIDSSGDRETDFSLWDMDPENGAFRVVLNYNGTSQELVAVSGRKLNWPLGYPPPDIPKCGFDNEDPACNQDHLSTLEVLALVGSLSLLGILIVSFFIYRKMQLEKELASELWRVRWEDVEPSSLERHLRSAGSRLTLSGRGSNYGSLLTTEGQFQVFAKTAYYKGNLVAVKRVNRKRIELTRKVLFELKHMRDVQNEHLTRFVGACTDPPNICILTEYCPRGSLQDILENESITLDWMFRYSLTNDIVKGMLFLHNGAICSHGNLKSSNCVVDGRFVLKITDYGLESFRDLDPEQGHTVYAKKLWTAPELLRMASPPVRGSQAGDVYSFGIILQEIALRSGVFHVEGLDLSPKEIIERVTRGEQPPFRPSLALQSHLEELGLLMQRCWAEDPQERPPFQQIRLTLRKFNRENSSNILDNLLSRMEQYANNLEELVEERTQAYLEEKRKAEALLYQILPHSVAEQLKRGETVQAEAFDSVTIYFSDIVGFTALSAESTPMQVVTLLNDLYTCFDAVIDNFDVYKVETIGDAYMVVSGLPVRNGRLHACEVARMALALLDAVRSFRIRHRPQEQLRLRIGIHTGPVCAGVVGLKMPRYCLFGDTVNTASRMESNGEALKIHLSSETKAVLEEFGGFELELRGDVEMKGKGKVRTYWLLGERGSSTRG
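HEK293 cells stably expressing human Npr1 and cGMP GloSensor pGS-40F, loaded 2 h with 2% GloSensor reagent, given compound 30 min at room temperature. Luminescence read before and 20 min after 0.1 nM hNppA.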
3T3 cytotox: Cytotoxic Profiling in NIH 3T3 Cell Line of Diverse Libraries Using Quantitative High-Throughput Screening; NIH 3T3 viability, CellTiter-Glo ATP luminescence, 48-72 h; actives 4.3% (n = 94,000); Potency, µM (highest dose often 96.7 µM), inactives show at the highest dose activity change, negative = cytotoxicity, hits mostly inhibitors; also: nearly all actives have a fitted effect of over 55% in size
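Mouse fibroblast NIH 3T3 cells, 400 per well, received compound via pintool and were incubated for 48 or 72 hr prior to CellTiter-Glo ATP luminescence measurement.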
HEK293 tox: Cytotoxic Profiling in HEK 293 Cell Line of Diverse Libraries Using Quantitative High-Throughput Screening; HEK 293 viability, ATP luminescence (CellTiter-Glo), 48-72 h; Potency, µM (doses to about 115 µM), without a hit: at the highest dose activity change, negative = cytotoxicity, hits mostly inhibitors; actives 6.6% (n = 94,000); AID 1345083, 2018; also: nearly all actives have a fitted effect of over 60% in size
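Luminescence from cellular ATP, measured with CellTiter-Glo, indicates HEK 293 viability. Cells plated at 250 cells/well are treated with compound for 48 or 72 hr at 37 degree Celsius before reagent addition.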
FLuc inh: Firefly luciferase inhibition profiling of diverse chemical library using quantitative high-throughput screening; actives 2.5% (n = 76,000); Potency, µM (highest dose often 115 µM), most hits filed as inhibitors; purified P. pyralis luciferase, luminescence, biochemical; Luciferin 4-monooxygenase (Photinus pyralis), P08659; also: nearly all actives have a fitted effect of over 65% in size
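Luminescence read by CCD imaging after purified firefly luciferase (10nM final) was added to substrate buffer holding 10uM D-luciferin and 10uM ATP, pH 7.5, pre-dosed with compound.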
The depositor's hits bear a star; [ ] = another dose, or the depositor's remark. Unless noted, calls follow the shape of the dose curve; as a rule, active = well fitted curve in the direction sought with a large enough effect; inconclusive = small, poorly fitted or top-dose-only effect, or another doubt; inactive = no such curve, though single readings can be large; an effect the other way counts as inactive or inconclusive. % is scaled to controls: 0 for no effect and ±100 for the full control effect; potency is read from the fitted curve at half-maximal effect.

Screening COc1ccc(CCNC(=O)CC(c2cccc(OC)c2OC)c2c[nH]c3ccccc23)cc1OC (stereo not drawn) returned NPR1 antag -21%, 3T3 cytotox inconclusive, HEK293 tox inconclusive and FLuc inh inactive.
Screening c1ccc(-c2nnc([C@H]3CCN(C4CCC4)C3)o2)cc1 returned NPR1 antag -6%[70.6 µM], 3T3 cytotox -14%[230 µM], HEK293 tox inconclusive and FLuc inh 25µM*.
For Cc1ccccc1[C@H]1C[C@@H](O)[C@@H](O)[C@@H]1NS(=O)(=O)c1ccc(C(F)(F)F)cc1 the results were NPR1 antag -4%[70.6 µM], 3T3 cytotox -26%[174 µM], HEK293 tox 100µM* and FLuc inh inactive.
`CCCc1noc(CN2C(=O)NC(c3ccccc3OC)C3=C2COC3=O)n1` (stereo not drawn) gave NPR1 antag -1%, 3T3 cytotox 5%, HEK293 tox 3% and FLuc inh inactive.
`O=C(NC[C@@H]1CCCN1)C1CCN(c2nc(-c3ccccc3)nc3c2CCC3)CC1` gave NPR1 antag -6%, 3T3 cytotox 22µM*, HEK293 tox 32µM* and FLuc inh inactive.
For COCc1ccc(C(=O)N2CCc3[nH]nc(-c4ccccc4F)c3C2)s1 the results were NPR1 antag -7%, 3T3 cytotox inconclusive, HEK293 tox inconclusive and FLuc inh inactive.
For COc1ccc(NC(=O)c2cc(-c3ccccc3C(F)(F)F)nc3c2cnn3C)cc1OC the results were 3T3 cytotox inconclusive and HEK293 tox 32µM*.
For O=S(=O)(NCC1CN(CC2CC2)CC12CCCCC2)c1cccc(F)c1 (stereo not drawn) the results were 3T3 cytotox -24% and HEK293 tox inconclusive.
COc1ccc(-c2nnc([C@H]3CCN(S(C)(=O)=O)C3)o2)cc1 was read as NPR1 antag 0%[70.6 µM], 3T3 cytotox -18%[138 µM], HEK293 tox inactive and FLuc inh inactive.
Screening COc1ccccc1-c1cn2c(n1)CO[C@@H](CNC(=O)c1ccc(F)cc1)C2 returned NPR1 antag 2%[70.6 µM], 3T3 cytotox inconclusive, HEK293 tox inconclusive and FLuc inh inactive.
Screening c1ccc(CN2CC(CNc3cccnc3)C3(C2)CN(c2ccccc2)C3)cc1 (stereo not drawn) returned NPR1 antag -4%[70.6 µM], 3T3 cytotox 50µM*, HEK293 tox inconclusive and FLuc inh inactive.
For CC1=C[C@@H](CNC(=O)CCC(=O)O)[C@H](C(C)C)C[C@H]1Cc1nc2ccncc2[nH]1 the results were NPR1 antag 7%[70.6 µM], 3T3 cytotox 3%[138 µM], HEK293 tox inactive and FLuc inh inactive.
`CSc1ccc(-c2cccc(CN3CCC(NC(=O)C(C)(C)C)CC3)c2)cc1` gave 3T3 cytotox -25% and HEK293 tox inconclusive.
CCc1cccc(NC(=O)C2CCN(C(=O)c3ncn4c3COC(c3ccc(OC)cc3)C4)CC2)c1 (stereo not drawn) was read as NPR1 antag 1%, 3T3 cytotox -2%, HEK293 tox -4% and FLuc inh inconclusive.
Screening COc1ccccc1-c1ccc(C(=O)N2CCC(NC(=O)c3ccc(Cl)cc3)CC2)cc1 returned 3T3 cytotox -29% and HEK293 tox inconclusive.
`COc1ccc(Nc2ccnc(N3CCCC(C(=O)NCCc4ccc(F)cc4)C3)n2)cc1` (stereo not drawn) gave 3T3 cytotox 25µM* and HEK293 tox 32µM*.
Screening COc1ccc2[nH]c3c(c2c1)CCN(C)C31CCN(C(=O)c2cc(C)nn2C)CC1 returned NPR1 antag -4%, 3T3 cytotox -19%, HEK293 tox inconclusive and FLuc inh inactive.
For Cc1cc(CNC(=O)c2ccc(S(N)(=O)=O)cc2)c2[nH]c(C)c(C)c2c1 the results were NPR1 antag 0%, 3T3 cytotox -15%, HEK293 tox -1% and FLuc inh inactive.
CCCCc1ncc(CN(C)CC2CCCN(CCc3ccc(F)cc3)C2)[nH]1 (stereo not drawn) was read as NPR1 antag 2%, 3T3 cytotox inconclusive, HEK293 tox 40µM* and FLuc inh inactive.
`COc1ccc2c(c1)CN(CC1CC1)C(=O)CCN2C(=O)C1CCC1` gave 3T3 cytotox inconclusive and HEK293 tox -24%.
For O=C(NCCN1CCCC1)c1ccc(-c2ccc(N3CCSCC3)nc2)cc1 the results were NPR1 antag -17%, 3T3 cytotox inconclusive, HEK293 tox inconclusive and FLuc inh 14µM*.
`Cc1nc2c(c(-c3ccc(O)cc3)n1)CN(Cc1ccccc1)CCC2` gave NPR1 antag 0%, 3T3 cytotox inconclusive, HEK293 tox inconclusive and FLuc inh inactive.
`O=c1[nH]c(C2CCCN(Cc3ccccc3)C2)nn1-c1ccccc1` (stereo not drawn) gave NPR1 antag 16%[70.6 µM], 3T3 cytotox 89µM*, HEK293 tox 100µM* and FLuc inh inactive.
For O=C(c1ccc(Cl)cc1)N1CCOCC2(CN(Cc3ccccc3)C2)C1 the results were NPR1 antag 3%[70.6 µM], 3T3 cytotox 3.2µM*, HEK293 tox -69%[172 µM] and FLuc inh inactive.
`Cc1ccc(C(=O)N2CCCC3(CN[S+](=O)([O-])c4cccnc4N3)C2)cc1` (stereo not drawn) gave 3T3 cytotox -10% and HEK293 tox -13%.
`C=CCOc1c(OC)ccc2c1CN(Cc1ccccc1)C(=O)CCN2CC(O)Cc1ccccc1` (stereo not drawn) gave 3T3 cytotox inconclusive and HEK293 tox 50µM*.
`CC(C)c1nc2c(c(-c3ccc(Cl)cc3)n1)CN([S+](=O)([O-])c1cccc(C(F)(F)F)c1)CC2` gave NPR1 antag 1%, 3T3 cytotox 0%, HEK293 tox -3% and FLuc inh inactive.
`CNC(=O)c1cn2cc(-c3ccc(OC)cc3)sc2n1` gave 3T3 cytotox 100µM* and HEK293 tox 71µM*.
Screening C=CCNC(=O)[C@@H]1Cc2cn(CC=C)c3cccc(c23)[C@H](CC(C)C)N1 returned NPR1 antag -2%[70.6 µM], 3T3 cytotox inconclusive, HEK293 tox inconclusive and FLuc inh inactive.
Screening O=C(NCCc1ccc(Cl)cc1)C1CCCN(Cc2cccc(-c3ccsc3)c2)C1 (stereo not drawn) returned 3T3 cytotox 14µM* and HEK293 tox 22µM*.
For COCC(=O)N1CCC2(CC1)OC(=O)N(CCOc1ccccc1)C2(C)c1cccnc1 (stereo not drawn) the results were NPR1 antag 3%[70.6 µM], 3T3 cytotox 50µM*, HEK293 tox -9%[172 µM] and FLuc inh inactive.
`CC(=O)N1CCN(c2ncccc2-c2cc(-c3ccccc3)nc3c(C)noc23)CC1` gave NPR1 antag 2%[70.6 µM], 3T3 cytotox inconclusive, HEK293 tox -24%[172 µM] and FLuc inh inactive.
`COc1cccc([S+](=O)([O-])N2CCC(c3nn(-c4ccccn4)c(=O)[nH]3)CC2)c1` gave 3T3 cytotox -12% and HEK293 tox inconclusive.
